Assay results as given in PubChem BioAssay AID1159580 (chemical genetic matrix, 2015).
In all, about 5,500 compounds went through this assay and about 2,000 (36%) were called active. Not shown: some 18% with an inconclusive outcome. No stated cut-off is given here; in the data, active means normalized growth mostly below about 0.91 (no sharp cut-off); inconclusive means no clear call, values can overlap the other calls; inactive means mostly above about 0.92. This is one part of the list.

Assay: chemical genetic growth profiling, strain panel (AID 1159580);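 further: tested at 20 µM; growth read once vehicle control cultures reached saturation at 30 °C; 1 = growth at the plate median or of vehicle wells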
Conditions: S. cerevisiae deletion strains, growth OD

Measured: normalized growth

NC(=O)CCCCC1CCSS1 (configuration not stated)
inactive: locus YHR030C, strain SLT2, stronger effect = lower value 1.02 | locus YHR079C, strain IRE1, stronger effect = lower value 0.976 | locus YJL095W, strain BCK1, stronger effect = lower value 1.01 | locus YJR066W, strain TOR1, stronger effect = lower value 0.955 | locus YLR113W, strain HOG1, stronger effect = lower value 1.02 | locus YNL183C, strain NPR1, stronger effect = lower value 0.966 | locus YOR231W, strain MKK1, stronger effect = lower value 0.986 | locus YPL256C, strain CLN2, stronger effect = lower value 1.01

O=C(O)CCCC[C@@H]1CCSS1
inactive: locus YAL013W, strain DEP1, stronger effect = lower value 0.962 | locus YAL040C, strain CLN3, stronger effect = lower value 0.933 | locus YCL061C, strain MRC1 (second series), stronger effect = lower value 0.979 | locus YDR150W, strain NUM1, stronger effect = lower value 0.996 | locus YDR363W, strain ESC2, stronger effect = lower value 0.971 | locus YER002W, strain NOP16, stronger effect = lower value 0.968 | locus YGR229C, strain SMI1, stronger effect = lower value 0.957 | locus YMR307W, strain GAS1, stronger effect = lower value 0.962 | locus YNL153C, strain GIM3, stronger effect = lower value 1.01 | locus YNL175C, strain NOP13, stronger effect = lower value 0.979 | locus YNL197C, strain WHI3, stronger effect = lower value 0.972 | locus YNL224C, strain SQS1, stronger effect = lower value 0.977 | locus YOR083W, strain WHI5 (second series), stronger effect = lower value 0.937 | locus YPL055C, strain LGE1, stronger effect = lower value 0.989
